The values below come from PubChem BioAssay AID686952 (The Scripps Research Institute Molecular Screening Center, 2013).

The campaign covered roughly 3,200 compounds. About 2,600 (81%) were called active. The set was probably picked from earlier hits. These entries were drawn from the full list. Unmarked numbers belong to inactive results.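 Rule for the calls: active = activation above the all-compound mean plus 3 SD, ignoring values outside control-based bounds (cut at about 4.8% in these data); inactive = the rest.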

The nature of the assay: EDANS-DABCYL substrate optical interference, artefact control for kallikrein-7 zymogen activator project, biochemical, fluorescence intensity, high throughput (AID 686952).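 Note: value is the 4 h activation minus the activation read at time zero.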 The settings on record: no enzyme, 4 h, at 7 µM, active compounds read high, solvent 0%, active enzyme control 100%.
On to `Cc1cccc(C)c1NC(=O)C(c1ccccc1)N1CC(=O)Nc2ccccc21` (stereo unspecified), for which the activation was 24.8% (active).

Take `CC(C)Cc1nc(Nc2ccc(S(=O)(=O)N3CCCC3)cc2)c2nnn(Cc3ccccc3)c2n1`: the activation was 38.6% (active). Take `CNc1cncc(-c2ccc(NS(C)(=O)=O)cc2)n1`: the activation is 46.5% (active). `Cc1cc2c(nc1C)CCCN2C`: the activation is 2.55%. As to `Cn1cccc1/C=N/NC(=O)CNc1cccc2ccccc12`, the activation was 1.38%.

Turning to `CCn1c(=N)c(C(=O)NCCCOC)cc2c(=O)n3cccc(C)c3nc21`, the activation is 74.4% (active).

Take `Cc1nc2ccccc2cc1O`: the activation is 4.33% (active). In the case of `Cc1ccc2nc3c(cc(C(=O)NCCc4ccccc4)c(=N)n3CC3CCCO3)c(=O)n2c1` (stereo unspecified), the activation is -37.3%.

As to `Cc1cccn2c(=O)c3cc(C#N)c(=NC(=O)c4cccnc4)n(CC4CCCO4)c3nc12` (stereo unspecified), the activation was -72.9%. Take `O=C(O)c1ccc2c3c(cccc13)C(=O)N(OS(=O)(=O)c1ccccc1)C2=O`: the activation is 103% (active). As for `CCOC(OCC)c1ccc(/C=C\c2nccc(N)n2)cc1`, the activation was -13.8%.

Consider `COCCN(CCOC)c1nc(N)c2c(N)nc3c(c2c1C#N)CC(=O)N3Cc1ccc(Cl)cc1`, for which the activation was -34.7%. With `CC(C)(C)C(=O)Nc1ccc(-c2cn3cccnc3n2)cc1`, the activation was 80.3% (active).

`COc1ccc2nc(-c3ccccn3)ccc2c1`: the activation is 4.08% (active). As to `Cc1nn(-c2ccccc2)c(C)c1NC(=O)COC(=O)c1cc(Cl)ccc1O`, the activation is 23.3% (active).

On to `CC(=O)Nc1nc(C)c(-c2csc(Nc3ccc(S(N)(=O)=O)cc3)n2)s1`, for which the activation was 46.5% (active).

As to `CC(=O)Nc1ccc(S(=O)(=O)NCC(=O)OCc2cc(=O)oc3ccc4ccccc4c23)cc1`, the activation was 209% (active). As to `NC(N)=Nc1nc(-c2ccccc2)c2cc(Cl)ccc2n1`, the activation is -2.58%.

As for `Nc1ccccc1-c1nc2ccncc2[nH]1`, the activation is 5.73% (active). `CCN(CC)CCCNC(=O)c1cc2c(=O)[nH]c3ccc(C)cc3c2s1`: the activation is 12.5% (active). In the case of `COc1cc2c(cc1OC)C(C(C)C)=NC(C)(C)C2`, the activation was 72.2% (active).

With `O=c1c(-c2ccccc2)coc2c(CN3CCOCC3)c(O)ccc12`, the activation was 15.3% (active). For `COc1cc2c(cc1OC)CC1(CCCCC1)N=C2`, the activation is 44.6% (active).

For `CC(C)=NN1C(=O)c2ccccc2NC1(C)C`, the activation is 24.5% (active). Take `COCC(=O)Nc1nnc(COc2ccccc2)s1`: the activation is 1.67%. For `CN(C)Cc1c(O)ccc2c(=O)c(-c3ccccc3Cl)coc12`, the activation is 83.7% (active). With `CN(CCc1ccccn1)S(=O)(=O)c1ccc2c3c(cccc13)C(=O)N2`, the activation is 71.8% (active). Take `CCOCCCNC(=O)c1cc2c(=O)n3ccccc3nc2s1`: the activation was 68.6% (active). For `CC1CC(C)CN(S(=O)(=O)c2cccc(C(=O)N3C(=O)c4cccc(N)c4C3=O)c2)C1` (stereo unspecified) the value was 228% (active); for `CCOc1ccccc1C1C(C(=O)OC)=CN(C)C=C1C(=O)OC`, -18%.

For the compound `CC(=O)Oc1ccc2c(C)c(CC(C)O)c(=O)oc2c1` (stereo unspecified), the activation is 80% (active). In the case of `O=c1oc2cc(O)ccc2cc1-c1ccc(F)cc1` it was 80.8% (active).

On to `COc1c(N2CCN(C(=S)Nc3ccccc3F)C(C)C2)c(F)cc2c(=O)c(C(=O)O)cn(C3CC3)c12` (stereo unspecified), for which the activation is -26%.

As to `COC(=O)Cc1cc(=O)oc2c(C)c(O)ccc12`, the activation was 76.7% (active). In the case of `COc1ccc(C2=CC(c3cccc(OC)c3)n3nnnc3N2)cc1` (stereo unspecified), the activation was -27.9%. With `COc1ccc(CCNC(=O)Nc2ccc3c(c2)c(=O)n(C)n3C)cc1OC`, the activation was 22.7% (active). On to `CC(=O)N1CCN(C(=O)c2cc(-c3ccc(C)o3)nc3ccccc23)CC1`, for which the activation was 66.4% (active). In the case of `CN(C(=O)COc1ccccc1)c1nnc(-c2ccncc2)s1` it was 107% (active).

Turning to `CC(=O)NN1C(=O)c2ccccc2NC1c1ccccc1` (stereo unspecified), the activation was 35.4% (active). For the compound `CC(=O)Nc1ccc(-c2cn3cccnc3n2)cc1`, the activation was 73.5% (active). Take `C/C(=C\c1ccccc1)C1NC(=O)c2c(sc3c2CCCC3)N1` (stereo unspecified): the activation was 14.5% (active). `COc1ccc2nc(Nc3nc4cc5c(cc4s3)OCCO5)sc2c1`: the activation is -11.5%. Consider `CN(C)CCCn1c(N)c(C#N)c2nc(C#N)c(C#N)nc21`, for which the activation is 46.2% (active).

Regarding `CC(C)(C)Nc1c(-c2cccs2)nc2ccccn12`, the activation was -64.5%.

As for `CNC(=O)COC(=O)c1cc(-c2ccc(OC)cc2)nc2ccccc12`, the activation is 97.4% (active).

Regarding `CC1CCCN(C(=O)c2cc(-c3ccco3)nc3ccccc23)C1` (stereo unspecified), the activation is 35.5% (active).

For the compound `COc1cccc(NC(=O)CN(C)C(=O)/C=C/c2cc(OC)ccc2OC)c1`, the activation is -114%. For `Clc1ccc(-c2cccc3nccn23)cc1`, the activation is 11.3% (active). As to `CN(C)CCN1CCN(c2cc(-c3cccc(Cl)c3)nc3ccnn23)CC1`, the activation is -1.14%. `COc1ccc2c(c1)CCc1cn3ncc(C#N)c3nc1-2`: the activation is -65.2%. `CC(C)(C)OC(=O)c1c(N)n(CCCN2CCCC2=O)c2nc3ccccc3nc12`: the activation was 80.7% (active). For `COC(=O)c1ccc(C2C3=C(Nc4nnnn42)c2ccccc2OC3)cc1` (stereo unspecified), the activation is 4.8% (active). For the compound `Oc1ccc2ccc3cccc[n+]3c2c1`, the activation was 38.2% (active). On to `O=C(NCCN1CCOCC1)c1cc(-c2cccs2)nc2ccccc12`, for which the activation was 31.9% (active). Regarding `Cc1nc2ccc(N)nc2nc1C`, the activation was 59.7% (active). With `COc1ccc(-c2cc(C(=O)n3cnc4ccccc43)c3ccccc3n2)cc1`, the activation was 53.3% (active). `FC(F)(F)Oc1ccc(-c2cn3cccnc3n2)cc1`: the activation is 36.4% (active). Regarding `Cc1cc(C)c2c(n1)nn1c(-n3ccnc3)cc(C)nc21`, the activation was 44.4% (active).

In the case of `COc1cccc(OCc2cc(/C=N/NC(=O)c3nc(Cl)c(Cl)c(N)c3Cl)ccc2OC)c1`, the activation is 59.5% (active). In the case of `c1ccc(-c2cn3cccnc3n2)cc1` it was 72.3% (active); in that of `CN1c2ccccc2-c2nc3ccccc3n2C1c1ccco1` (stereo unspecified), 11.9% (active).

For the compound `Nc1ccc2nn(-c3ccc(Cl)cc3)nc2c1`, the activation was 62.1% (active).

Take `CC1(C)Oc2ccc3ccc(=O)oc3c2/C(=N/O)C1=O`: the activation is 84.6% (active).

For `Cc1cc(=O)oc2c3c(cc(OCC(=O)N[C@H](C(=O)O)c4ccccc4)c12)OC(C)(C)CC3`, the activation is 49.3% (active).

As for `O=C(Nc1nncs1)c1ccccc1NS(=O)(=O)c1cccs1`, the activation was 38.3% (active).

For the compound `O=C(O)c1ccc2c(c1)C(=O)N(c1ccc(/C=C/C(=O)c3ccccc3)cc1)C2=O`, the activation is 722% (active).

Consider `O=c1oc2c(CN3CCCCC3)c(O)ccc2c2c1CCCCC2`, for which the activation was 68.6% (active). Regarding `CCOc1ccc(-n2c(SCC(=O)Nc3cc(C)c(NC(=O)c4ccccc4)cc3OC)nnc2-c2cccs2)cc1`, the activation is 19.4% (active).

On to `Cc1cc(N2CCOCC2)nc2ccc(NC(=S)N3CCN(Cc4ccccc4)CC3)cc12`, for which the activation was 12.7% (active). Turning to `Cc1ccsc1-c1cc(C(=O)O)c2c(ccc3ccccc32)n1`, the activation was 21.4% (active). In the case of `COCc1cc(=O)[nH]c2cc(NC(=O)C(F)(F)F)c(C)cc12` it was 232% (active); in that of `COCc1cc(=O)oc2cc(NS(=O)(=O)c3ccc(C)cc3)ccc12`, 70.4% (active). As to `CCN1CCc2c(C#N)c(NCc3ccccc3)nc(NCCO)c2C1`, the activation was 28.7% (active). On to `CCCCCn1c(=O)c(C(=O)OCC)c(Cl)c2ccccc21`, for which the activation is -2.49%. `CCN1CCN(C(=O)c2cc3cc4ccc(OC)cc4nc3s2)CC1`: the activation is -12.4%.

Take `CCN(CC)CCCC(C)n1c2nc(=O)[nH]c(=O)c-2nc2cc(Cl)ccc21` (stereo unspecified): the activation is 69.7% (active). For `COC(=O)C1=NN(c2ccccc2)C2C(=O)N(c3ccccc3OC)C(=O)C12` (stereo unspecified) the value was 14.9% (active); for `COc1cc(/C=N\NC(=O)c2nonc2N)c(OC)cc1Br`, 74% (active). In the case of `Cc1cc2cc3n(c2nn1)N=C(Cl)CC3` it was 37.9% (active); in that of `COC(=O)c1c(C)c(C)nc(N)c1C#N`, 63.7% (active); in that of `CCNC(=S)Nc1ccc2c(c1)c(=O)n(C)n2Cc1ccc(Cl)cc1`, -1.33%.

With `Cc1cc(C)c2nc3nc(C)cc(C)c3c(N)c2c1`, the activation was 70.4% (active).

Turning to `C[C@@H]1C(c2ccc(F)cc2)=NN(c2ccc(Br)cc2)[C@H]1C(=O)N1CCOC1=O`, the activation was 26.5% (active).

For the compound `CCOC(=O)NN1C(=O)c2ccccc2NC1c1cccc(O)c1` (stereo unspecified), the activation is 20.4% (active). On to `CCc1nc(Nc2ccc(NC(C)=O)cc2)c2oc3ccccc3c2n1`, for which the activation was 218% (active). Take `CCS(=O)(=O)Nc1cc(C(=O)OC)ccc1C(=O)OC`: the activation is 8.19% (active).

As to `Cc1ccc(C2Nc3ccccc3C(=O)N2CCN2CCNC2=O)cc1` (stereo unspecified), the activation was 19.4% (active). Take `C=CCn1c(N)c(S(=O)(=O)c2cccs2)c2nc3ccccc3nc21`: the activation was -4.5%. For `O=C(OC1CCOC1=O)c1ccc(-c2nc3ccccc3s2)s1` (stereo unspecified) the value was 13.6% (active); for `CCN1CCCC1CNC(=O)c1cc2cc(OC)c(OC)cc2[nH]1` (stereo unspecified), 22.6% (active). Regarding `Cc1cc(S(=O)(=O)c2cc3ccc(O)c(C)c3oc2=O)ccc1F`, the activation was 63.2% (active).

As for `COc1ccc(CNC(=O)COC(=O)C2=Cc3ccccc3OC2)cc1`, the activation was 11.3% (active). On to `CCCc1cc(=O)oc2c(C)c(O)c(CN3CCCCC3)cc12`, for which the activation was 68.1% (active). In the case of `CCOC(=O)c1[nH]c2ccc(OC)cc2c1NC(=O)CCN1CCN(Cc2ccccc2)CC1` it was -3.59%; in that of `CC(=O)Nc1nc2ncccn2c1-c1ccc(C(F)(F)F)cc1`, 41.3% (active). On to `N#CC1=C(N)Oc2c(sc3ccccc23)C1c1ccco1` (stereo unspecified), for which the activation was -21.2%. Take `O=C(/C=C/c1ccc2c(c1)OCCO2)c1ccc(O)cc1`: the activation is 3.03%.

Take `O=C1NC(c2cccc(Cl)c2)Nc2ccccc21` (stereo unspecified): the activation was 18.9% (active). Consider `Cc1coc2c1c(C)cc1oc(=O)c(CC(=O)NCC(=O)N[C@H](C(=O)O)C(C)C)c(C)c12`, for which the activation was 34.8% (active). On to `COc1cc(/C=C/C(=O)Nc2ccc(OC)c(S(=O)(=O)N3CCOCC3)c2)ccc1OCC#N`, for which the activation was 93.1% (active). In the case of `CCCCN(C)CCCNC(=O)c1cc(-c2cccs2)nc2ccccc12`, the activation was -40.9%.
